Measurements reported in PubChem BioAssay (EPA / NIEHS).
Records with an inconclusive call do not appear. Activity calls are given as the source filed them. The calls were made as follows, unless noted: active = hit-call score of the fitted dose curve at least 0.9, where 1 is the maximum; inactive = score below 0.9.

Assays:
[1] = IUF_NPC2b_neuronal_migration_120hr: Leibniz Research Institute for Environmental Medicine (IUF) 120-hour Neural Progenitor Cell Migration Assay for Neuron Migration (NPC2b) (AID 2284300)
Experimental: IUF_NPC2-5 is a cell-based, multiplexed assay that uses hNPC, a human primary neural progenitor cells, with measurements taken at 72 or 120 hours after chemical dosing in a 96-well plate. Human neural progenitor cells (hNPC) are generated from human fetal brain cortex at gestational week (GW) 16-19. In the neural progenitor cell migration and differentiation assay (NPC2-5), hNPCs grown as spheres are plated on an extracellular matrix and migrate and differentiate out of the sphere core. The processes radial glia migration, neuronal and oligodendrocyte migration as well as neuronal differentiation, neuronal morphology and oligodendrocyte differentiation are studied using automated phase contrast imaging and automated fluorescence imaging in combination with high content image analysis. In parallel, the cell viability is assessed using an alamar blue viability assay and the cytotoxicity using a lactate dehydrogenase dependent membrane integrity assay.IUF_NPC2b_neuronal_migration_120hr is one of 12 assay components measured from the IUF_NPC2-5 assay. Neuronal migration distance at 120 hr is the mean distance of all neurons from the edge of the sphere core to each individual neuron (see IUF_NPC3_neuronal_differentiation_120hr). Neuronal migration is normalized to radial glia migration distance at 120 hr.Data from the IUF_NPC2b_neuronal_migration_120hr component was analyzed at the endpoint IUF_NPC2b_neuronal_migration_120hr in the positive analysis fitting direction relative to DMSO as the negative control and baseline of activity. Using a type of migration reporter, gain or loss-of-signal activity can be used to understand developmental effects.
Culture protocol: After the cell expansion period the cells are cultured for up to four weeks in which they are passaged every week as described in 3.6. Between one to three days after passaging spheres at a size of 0.3 mm are picked for the test method. For the assessment of neural progenitor cell migration and differentiation, the spheres are plated on poly-D-lysine/laminin coated 96-well flat bottom plates in differentiation medium (N2) to initiate migration and differentiation. Thereby one 0.3 mm big sphere is plated in the middle of a well. The differentiation medium consists of DMEM and Ham's F12 at a ratio of 3 to 1 supplemented with 1% N2 and 1% penicillin and streptomycin. Within 5 days NPCs radially migrate out of the sphere core and differentiate into radial glia cells (nestin positive), neurons (TUBB3 positive), oligodendrocytes (O4 positive) and astrocytes (GFAP positive). Cultivation during the test method is performed at 37C and 5% CO2 at a ph of 7.2-7.6.Exposure: 0.3 mm big hNPC are plated in the already prepared test conditions. […] Therefore, half of the test condition solution (e.g. solvent control or compound dilution) is replaced by freshly prepared test condition solution.Test Method: Migration distance and cytotoxicity is determined after 72 hours based on brightfield images of each well. […] On the ICC images, migration after 120 hours, neuronal and oligodendrocyte number, neuronal morphology and neuron/oligodendrocyte specific migration is assessed. immunocytochemical staining (ICC) generates an image for each sphere. The plates are scanned using an automated high content imaging device and all nuclei and their positions are determined automatically based on their intensity and size. […]

[2] = IUF_NPC3_neuronal_differentiation_120hr: Leibniz Research Institute for Environmental Medicine (IUF) 120-hour Neuronal Differentiation Assay (NPC3) (AID 2284301)
Method in brief: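 Primary human fetal neural progenitor spheres (GW 16-19, 0.3 mm) plated on poly-D-lysine/laminin in N2 medium, exposed from day 0 for 120 h with half-medium refresh at day 3. TUBB3+ cells as percent of Hoechst nuclei in migration area; DMSO baseline.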

[3] = IUF_NPC4_neurite_length_120hr: Leibniz Research Institute for Environmental Medicine (IUF) 120-hour Neuronal Morphology Assay for Neurite Length (NPC4) (AID 2284302)
Experimental: IUF_NPC2-5 is a cell-based, multiplexed assay that uses hNPC, a human primary neural progenitor cells, with measurements taken at 72 or 120 hours after chemical dosing in a 96-well plate. Human neural progenitor cells (hNPC) are generated from human fetal brain cortex at gestational week (GW) 16-19. In the neural progenitor cell migration and differentiation assay (NPC2-5), hNPCs grown as spheres are plated on an extracellular matrix and migrate and differentiate out of the sphere core. The processes radial glia migration, neuronal and oligodendrocyte migration as well as neuronal differentiation, neuronal morphology and oligodendrocyte differentiation are studied using automated phase contrast imaging and automated fluorescence imaging in combination with high content image analysis. In parallel, the cell viability is assessed using an alamar blue viability assay and the cytotoxicity using a lactate dehydrogenase dependent membrane integrity assay.IUF_NPC4_neurite_length_120hr is one of 12 assay components measured from the IUF_NPC2-5 assay. The neurite length at 120 hr is the mean length in um of all neurons (see IUF_NPC3_neuronal_differentiation_120hr) that are identified by the skeletonization algorithm in Omnisphero.Data from the IUF_NPC4_neurite_length_120hr component was analyzed at the endpoint IUF_NPC4_neurite_length_120hr in the positive analysis fitting direction relative to DMSO as the negative control and baseline of activity. Using a type of differentiation reporter, gain or loss-of-signal activity can be used to understand developmental effects.
(§1) Culture protocol: After the cell expansion period the cells are cultured for up to four weeks in which they are passaged every week as described in 3.6. Between one to three days after passaging spheres at a size of 0.3 mm are picked for the test method. For the assessment of neural progenitor cell migration and differentiation, the spheres are plated on poly-D-lysine/laminin coated 96-well flat bottom plates in differentiation medium (N2) to initiate migration and differentiation. Thereby one 0.3 mm big sphere is plated in the middle of a well. The differentiation medium consists of DMEM and Ham's F12 at a ratio of 3 to 1 supplemented with 1% N2 and 1% penicillin and streptomycin. Within 5 days NPCs radially migrate out of the sphere core and differentiate into radial glia cells (nestin positive), neurons (TUBB3 positive), oligodendrocytes (O4 positive) and astrocytes (GFAP positive). Cultivation during the test method is performed at 37C and 5% CO2 at a ph of 7.2-7.6.Exposure: 0.3 mm big hNPC are plated in the already prepared test conditions. Exposure starts at day 0 of differentiation and is continued over five days of differentiation until the experiment is terminated. Cells are fed with fresh medium at day 3 of differentiation. Therefore, half of the test condition solution (e.g. solvent control or compound dilution) is replaced by freshly prepared test condition solution.Test Method: Migration distance and cytotoxicity is determined after 72 hours based on brightfield images of each well. […] On the ICC images, migration after 120 hours, neuronal and oligodendrocyte number, neuronal morphology and neuron/oligodendrocyte specific migration is assessed. immunocytochemical staining (ICC) generates an image for each sphere. The plates are scanned using an automated high content imaging device and all nuclei and their positions are determined automatically based on their intensity and size. […]

CD69, CD69 (gene 969) = test: BSK_LPS_CD69: BioMAP Diversity Plus: LPS Assay for CD69 Biomarker Activity (AID 2284303); conditions: primary human HUVEC with PBMC
Experimental: BSK_LPS is a cell-based, multiplexed-readout assay that uses umbilical vein endothelium and peripheral blood mononuclear cells, a human vascular primary cell co-culture, with measurements taken at 24 hours after chemical dosing in a 96-well plate.BSK_LPS_CD69 is an assay component measured in the BSK_LPS assay. It measures CD69 antibody related to regulation of gene expression using ELISA technology.Data from the assay component BSK_LPS_CD69 was analyzed at the endpoint, BSK_LPS_CD69, in the positive analysis fitting direction relative to DMSO as the negative control and baseline of activity. Using a type of binding reporter, gain or loss-of-signal activity can be used to understand protein changes. To generalize the intended target to other relatable targets, this assay endpoint is annotated to the 'cytokine' intended target family, where the subfamily is 'inflammatory factor'.
The levels of cell surface (or secreted, indicated by the prefix "s") biomarker endpoints were measured by ELISA. Overt cytotoxicity to cells in confluent adherent cultures (all systems other than the BT system) was assessed by measuring total protein levels using sulforhodamine B (SRB) staining in parallel cultures at the time of biomarker measurements, indicated as SRB endpoints. For proliferation assays for adherent cell types, individual cell types are cultured at sub-confluence and relative cell numbers quantified by SRB staining at time points optimized for each system (48 h: 3C and CASM3C systems; 72 h: BT and HDF3CGF systems; 96 h: SAg system). SRB was performed by staining cells with 0.1% SRB after fixation with 10% TCA and reading wells at 560 nm.Viability and proliferation of PBMC (T cells) was quantified by Alamar Blue reduction for the SAg and BT systems. For PBMC viability (referred to as PBMC Cytotoxicity within the assay endpoint names), cells were plated (75,000/well in a 96-well plate) and then chemical samples added for 1 h before addition of activators, SEB and TSST-1 (20 ng/mL final concentration each). Cells were incubated for 90 h. Then, Alamar Blue (20 uL/well) (Invitrogen, Cat DAL1100) was added for 6 h, and the plates were read with a fluorescence microplate reader at 546/580 nm (excitation/emission). For PBMC proliferation, cells were plated and activated as above but incubated for only 16 h prior to addition of Alamar Blue. Plates were read after 6 h.

[4] = IUF_NPC5_oligodendrocyte_differentiation_120hr: Leibniz Research Institute for Environmental Medicine (IUF) 120-hour Oligodendrocyte Differentiation Assay (NPC5) (AID 2284304; active = hit-call score of the fitted dose curve at least 0.9, where 1 is the maximum;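 also: share of O4-positive cells among Hoechst nuclei found by CNN image analysis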)
Method in brief: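 Human fetal neural progenitor spheres (0.3 mm) plated on poly-D-lysine/laminin in N2 differentiation medium and exposed for 120 h at 7 concentrations, with half-medium renewal at day 3. O4-positive cells identified by CNN, expressed as percent of Hoechst nuclei.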

[5] = IUF_NPC4_neurite_area_120hr: Leibniz Research Institute for Environmental Medicine (IUF) 120-hour Neuronal Morphology Assay for Neurite Area (NPC4) (AID 2284305; active = hit-call score of the fitted dose curve at least 0.9, where 1 is the maximum)
Experimental: IUF_NPC2-5 is a cell-based, multiplexed assay that uses hNPC, a human primary neural progenitor cells, with measurements taken at 72 or 120 hours after chemical dosing in a 96-well plate. Human neural progenitor cells (hNPC) are generated from human fetal brain cortex at gestational week (GW) 16-19. In the neural progenitor cell migration and differentiation assay (NPC2-5), hNPCs grown as spheres are plated on an extracellular matrix and migrate and differentiate out of the sphere core. The processes radial glia migration, neuronal and oligodendrocyte migration as well as neuronal differentiation, neuronal morphology and oligodendrocyte differentiation are studied using automated phase contrast imaging and automated fluorescence imaging in combination with high content image analysis. In parallel, the cell viability is assessed using an alamar blue viability assay and the cytotoxicity using a lactate dehydrogenase dependent membrane integrity assay.IUF_NPC4_neurite_area_120hr is one of 12 assay components measured from the IUF_NPC2-5 assay. The neurite area at 120 hr is the mean area in pixel (without nuclei) of all neurons (see IUF_NPC3_neuronal_differentiation_120hr) that are identified by the skeletonization algorithm in Omnisphero.Data from the IUF_NPC4_neurite_area_120hr component was analyzed at the endpoint IUF_NPC4_neurite_area_120hr in the positive analysis fitting direction relative to DMSO as the negative control and baseline of activity. Using a type of differentiation reporter, loss-of-signal activity can be used to understand developmental effects.
as §1

[6] = IUF_NPC2-5_cytotoxicity_72hr: Cytotoxicity Assessment at 72 hours in the Leibniz Research Institute for Environmental Medicine (IUF) Neural Progenitor Cell Migration and Differentiation Assay for Cytotoxicity (NPC2-5) (AID 2284306; active = hit-call score of the fitted dose curve at least 0.9, where 1 is the maximum;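 also: LDH release into supernatant measured by resorufin fluorescence marking membrane damage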)
Method in brief: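 Human fetal (GW 16-19) neural progenitor spheres, 0.3 mm, plated on poly-D-lysine/laminin in N2 differentiation medium and exposed from day 0 to 7 concentrations plus solvent control (DMSO ≤0.1%). LDH-dependent resazurin-to-resorufin fluorescence in supernatant at 72 h.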

[7] = IUF_NPC2-5_cytotoxicity_120hr: Cytotoxicity Assessment at 120 hours in the Leibniz Research Institute for Environmental Medicine (IUF) Neural Progenitor Cell Migration and Differentiation Assay (NPC2-5) (AID 2284307; active = hit-call score of the fitted dose curve at least 0.9, where 1 is the maximum)
Method in brief: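 Human fetal (GW 16-19) neural progenitor spheres (0.3 mm) plated on poly-D-lysine/laminin in N2 differentiation medium, exposed 120 h with half-medium renewal at day 3; 7 concentrations plus solvent control, DMSO ≤0.1%. LDH release in supernatant read by resorufin fluorescence.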

[8] = IUF_NPC2-5_cell_number_120hr: Cell Number Assessment at 120 hours in the Leibniz Research Institute for Environmental Medicine (IUF) Neural Progenitor Cell Migration and Differentiation Assay (NPC2-5) (AID 2284308);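 also: count of Hoechst-stained nuclei in migration zone around plated human neural progenitor spheres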
Method in brief: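 Human fetal neural progenitor spheres (0.3 mm) plated on poly-D-lysine/laminin in N2 differentiation medium, exposed five days across 7 concentrations with half-medium refresh at day 3. Hoechst-positive nuclei counted in migration area at 120 h, relative to DMSO.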

Measured: outcome

O=S(=O)(O)C(F)(F)C(F)(F)C(F)(F)C(F)(F)C(F)(F)C(F)(F)F
inactive: all assays above

O=C(O)C(F)(F)C(F)(F)C(F)(F)C(F)(F)C(F)(F)F
inactive: CD69, CD69 (gene 969)

O=S(=O)(O)C(F)(F)C(F)(F)C(F)(F)C(F)(F)F
inactive: all assays above

CCOP(=S)(OCC)SCSC(C)(C)C
not listed: CD69, CD69 (gene 969) | [4]
inactive: all other assays above
